Screens: PubChem, National Center for Advancing Translational Sciences (NCATS)
Compounds with a hit are over-represented: about 19% of the library has one in this group of screens.
TDP1 inh = TDP1 (human) enzyme inhibition | recombinant TDP1, AlphaScreen DNA substrate cleavage | Potency, µM (highest dose often 130 µM), without a hit: at the top dose activity change, negative = inhibition, usual class: inhibitors | 0.28% of 350,000 active | AID 485290; further: nearly all actives have a fitted effect of over 40% in size
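Recombinant human Tdp1 (E. coli-expressed, 1 nM final) preincubated with compounds 15 min at room temperature, then 5'-biotin/3'-phosphotyrosine-FITC DNA substrate (15 nM final) added for 5 min. AlphaScreen beads (10 ug/ml final) added 10 min; cleavage lowers signal.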
TDP1 cell noCPT = qHTS for Inhibitors of human tyrosyl-DNA phosphodiesterase 1 (TDP1): qHTS in cells in absence of CPT | DT40 Tdp1-/- hTDP1 cells, no CPT, ATP luminescence, 48 h | Potency, µM (top dose mostly 46.2 µM), without a hit: top-dose activity change, negative = growth inhibition, most hits filed as inhibitors | 15% of 420,000 active; further: nearly all actives have a fitted effect of over 55% in size
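Chicken DT40 Tdp1-/- cells complemented with human TDP1, screened without camptothecin (DMSO vehicle only), 400 cells/well. Compounds pin-transferred, cells incubated at 37 °C for at least 48 hr. Growth read as ATP-dependent luminescence (CellTiter-Glo, 30 min at RT).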
DT40 TDP1 CPT = growth inhibition of DT40 Tdp1-/-;hTDP1 cells with camptothecin (screen for TDP1 inhibitors); chicken DT40 Tdp1-/-;hTDP1 cells + 20 nM CPT, ATP luminescence, 48 h; 12% of 420,000 active; Potency, µM (highest dose often 46.2 µM), inactives show at the top dose activity change, negative = growth inhibition, actives largely listed as inhibitors; further: nearly all actives have a fitted effect of over 55% in size
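Chicken DT40 Tdp1-/- cells stably complemented with human TDP1 were seeded at 400 cells/well in medium containing 20 nM camptothecin, exposed to pin-transferred compounds, and grown at 37 °C for at least 48 hr. Viability was read as ATP luminescence.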
RORgamma inh = ROR gamma (mouse) transcription inhibition; P51450; Drosophila S2 Gal4-RORgamma UAS-luciferase reporter, 20 h; Potency, µM (highest dose often 53.6 µM), for inactives: top-dose activity change, negative = inhibition, actives largely listed as inhibitors; 5.4% of 310,000 active; further: nearly all actives have a fitted effect of over 60% in size
Target sequence (P51450 whole entry, looked up, the tested form may be a part): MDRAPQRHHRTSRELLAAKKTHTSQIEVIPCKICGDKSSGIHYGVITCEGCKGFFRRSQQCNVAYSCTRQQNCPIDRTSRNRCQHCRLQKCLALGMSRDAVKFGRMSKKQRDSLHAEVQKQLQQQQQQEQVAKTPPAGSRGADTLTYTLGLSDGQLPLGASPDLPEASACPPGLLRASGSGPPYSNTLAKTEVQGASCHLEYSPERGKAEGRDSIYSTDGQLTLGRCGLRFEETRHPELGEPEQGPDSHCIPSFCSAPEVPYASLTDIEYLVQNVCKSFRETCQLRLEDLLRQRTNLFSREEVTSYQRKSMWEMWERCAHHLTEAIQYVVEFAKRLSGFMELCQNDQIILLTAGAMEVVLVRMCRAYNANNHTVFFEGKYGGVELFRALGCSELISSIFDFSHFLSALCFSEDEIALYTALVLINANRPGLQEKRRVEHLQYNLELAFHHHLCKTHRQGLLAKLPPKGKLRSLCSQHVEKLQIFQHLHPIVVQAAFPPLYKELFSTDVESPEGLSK
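Stable Schneider cell line, Gal4 DNA-binding domain fused to ROR gamma, UAS-luciferase. Cmpd 1 hr RT → CuSO4 700 uM final → 20 hr RT → luciferase reagent 10 min → luminescence.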
VP16 counter = inhibits Gal4-VP16 luciferase reporter, ROR gamma counter-screen; AID 2546; Potency, µM (top dose mostly 53.6 µM), without a hit: at the top dose activity, negative = inhibition, hits mostly inhibitors; Drosophila S2 Gal4-VP16 UAS-luciferase, luminescence, 20 h; 3.5% of 310,000 active;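 further: Gal4-VP16 expression switched on by copper sulfate through the metallothionein promoter; nearly all actives have a fitted effect of over 50% in size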
* hit, by the source's call; u = inconclusive; x = no result shown; [ ] = another dose, or the depositor's remark. The call rests on the fitted dose curve; in most records, active means well fitted curve in the direction sought with a large enough effect; inconclusive means small, poorly fitted or top-dose-only effect, or another doubt; inactive means no such curve, though single readings can be large; an effect the other way counts as inactive or inconclusive. On the % scale 0 is the no-effect control and ±100 the full control effect; potency means the concentration at half of the fitted maximal effect.

SMILES	TDP1 inh	TDP1 cell noCPT	DT40 TDP1 CPT	RORgamma inh	VP16 counter
CSc1nn(CC(=O)Nc2cc(C)ccc2C)c(N)c1S(=O)(=O)c1ccccc1	0.0%	6.51µM*	u	x	x
NS(=O)(=O)c1ccc(NC(=S)NC2CCCCC2)cc1	2.4%	10.5%	-12.4%	6.2%	4.2%
CCOc1ccc(CCN2C(=O)C(=O)N([C@@H](CC(C)C)CN3CCC[C@H]3CN3C(=O)C(=O)NC[C@@H]3Cc3ccc(O)cc3)C[C@@H]2Cc2ccccc2)cc1	x	16.4µM*	u	x	x
O=C(NCc1ccco1)c1ccc(C(=O)NCc2ccco2)s1	3.9%	25.9µM*	u	14.1%	12.2%
CN(C)c1ncc2nc(-c3cc(F)cc(F)c3)c(=O)n(Cc3cccs3)c2n1	x	u	-26.0%	-32.6%	-4.9%
O=C(N/N=C/c1ccc(OCC(=O)N2CCOCC2)cc1)c1ccccc1Cl	-3.6%	-5.2%	15.5%	5.3%	6.7%
CCOc1cc(CNCCO)cc(Br)c1OCc1ccc(Cl)cc1Cl	5.9%	14.6µM*	16.4µM*	17.1%	u
Fc1ccccc1N1CCN(c2nccn3nc(-c4ccc(Br)cc4)cc23)CC1	5.5%	11.9%	-1.2%	x	x
O=C(N/N=C\c1ccc(F)cc1)c1ccc(F)cc1	2.3%	3.3%	11.7%	-18.8%	-6.5%
COc1cccc(-n2nnc3c(=O)n(C/C=C/c4ccccc4)cnc32)c1	3.1%	-29.4%	-24.5%	-26.9%	-2.1%
CCN1CCN(C(=O)c2ccccc2N(Cc2ccccc2)S(C)(=O)=O)CC1	0.0%	0.7%	-9.3%	7.3%	1.0%
O=C(Cc1ccc(S(=O)(=O)N2CCOCC2)s1)NCCc1ccc(F)cc1	x	-28.6%	-3.9%	x	x
O=C(Nc1ccc(-c2nc3ccccc3o2)cc1)c1cc(-n2cnnc2)ccc1Cl	7.7%[56.1 µM]	u	18.4µM*	u	u
O=C(N/N=C/c1c[nH]c2ccc(Br)cc12)c1ccn(Cc2ccc(Cl)cc2Cl)n1	2.1%	20.6µM*	u	3.2%	-4.9%
Cc1ccccc1-c1cc(N2CCNCC2)ncn1	x	-5.3%	-8.8%	-1.9%	-1.7%
COC(=O)c1ccc(NC(=S)NC2CCCCC2)cc1	4.8%	0.2%	-21.7%	7.08µM*	u
c1ccc(-c2csc(-c3nc4ccccc4[nH]3)n2)cc1	25.4%[56.1 µM]	26.6µM*	16.8µM*	u	-19.8%
O=C(NCc1ccc(Cl)cc1)c1cc2ccc3cccnc3c2[nH]1	3.2%	u	-2.5%	x	x
Cc1ccc(N/C(N)=N/c2nc3c(c(=O)[nH]2)CCCC3)c(C)c1	4.0%	11.6µM*	13µM*	9.5%	-7.7%
COc1ccc2nc3oc(C(=O)Nc4cccc(C(F)(F)F)c4)cc3cc2c1	4.4%	11.6µM*	13µM*	x	x
Cc1cc(C)n(-c2cc(N3CCN(S(=O)(=O)c4ccc(C)c(C)c4)CC3)ccc2[N+](=O)[O-])n1	5.9%	u	20.6µM*	11.2%	3.1%
COC(=O)c1c(NC(=O)C(C)(C)C)sc2c1CCN(Cc1ccccc1)C2	x	u	16.4µM*	21.4%	-7.6%
O=P(OC1CCCCC1)(OC1CCCCC1)C(O)c1cccnc1 (configuration not stated)	0.0%	-13.0%	7.6%	-17.6%	-1.7%
COc1ccc(CSC(=N)N)cc1[N+](=O)[O-]	2.2%	23.1µM*	23.1µM*	u	-6.4%
CCN1C(=O)[C@@H]2[C@@H](c3ccc(-c4ccc(Cl)c(Cl)c4)cc3)N3CCCC[C@@]3(C(=O)OC)[C@@H]2C1=O	-1.0%	16.4µM*	18.4µM*	x	x
SMILES	TDP1 inh	TDP1 cell noCPT	DT40 TDP1 CPT	RORgamma inh	VP16 counter
Cc1ccc(-c2nc(-c3ccccn3)no2)cc1[N+](=O)[O-]	x	23.1µM*	u	10µM*	6.31µM*
COc1cccc2c1cc1c(=O)n(CC(=O)NC3CC3)nc(C)n12	-2.0%	u	7.6%	x	x
CC(c1ccccc1)N1C(=O)c2ccc(C(=O)Nc3ccc(Br)cc3C(=O)O)cc2C1=O (configuration not stated)	1.6%	u	2.06µM*	29.8%	1.0%
Cc1nn(-c2ccccc2)c2[nH]c(=O)c(CNCc3ccc4c(c3)OCO4)cc12	11.0%	14.6µM*	18.4µM*	1.0%	-8.8%
CCC[C@H](NC(=O)[C@H](CC(C)C)N(C)C(=O)CNC(=O)[C@@H](NC(=O)[C@H](Cc1ccccc1)NC(=O)[C@H](CCCCN)NC(=O)[C@@H](N)CC(=O)O)C(C)C)C(N)=O	8.9%	x	x	2.7%	-8.4%
COc1cc(NC(=S)N2CCCC(CO)C2)cc(OC)c1 (configuration not stated)	0.0%	-1.9%	0.6%	8.9%	-15.0%
O=[N+]([O-])c1ccc2nc(-[n+]3c(-c4ccccc4)cc(-c4ccccc4)cc3-c3ccccc3)[nH]c2c1	10.7%	20.6µM*	23.1µM*	u	u
CCCc1nc2ccccc2c(C(=O)OCC(=O)Nc2cccc(S(=O)(=O)N3CCOCC3)c2)c1CC	3.0%	u	11.6µM*	u	-12.3%
O=C(NCC1CCCO1)c1ccc(Oc2ccc([N+](=O)[O-])cc2Cl)cc1 (configuration not stated)	0.0%	10.8%	-1.0%	u	-6.7%[10 µM]
C#Cc1cccc(Nc2nc(NCCOC)nc3ccsc23)c1	x	20.6µM*	16.4µM*	x	x
CCC(C(=O)Nc1cc(C)cc(C)n1)c1ccccc1 (configuration not stated)	x	u	-22.5%	x	x
O=C(NC1CCCC1)c1cccc(Cl)c1	1.3%	-2.2%	14.0%	34.3%	30.2%
CCCN1C(=O)/C(=C\C=C2\N(CC)c3ccccc3C2(C)C)SC1=S	6.0%	13µM*	16.4µM*	1.9%	-3.5%
O=C(CSc1ccc2nnc(-c3ccccc3)n2n1)NCc1ccc2c(c1)OCO2	1.1%	-18.0%	u	0.7%	2.4%
Cn1c(/C=C/c2ccc(Br)cc2)nc2ccccc2c1=O	x	18.4µM*	u	25.5%	-12.0%
CCOC(=O)c1c(-c2cccc([N+](=O)[O-])c2)csc1NC(=O)CCCOc1ccccc1	2.7%	-28.5%	-11.3%	u	8.91µM*
Nc1ccc(-c2cnc(-c3ccc(N)cc3)nc2)cc1	-2.0%	u	-8.8%	-0.9%[10 µM]	-2.8%
CCCn1c(SCC(=O)N2c3ccccc3CCc3ccccc32)nc2c1c(=O)n(C)c(=O)n2C	2.0%	u	-26.5%	-11.4%	-7.0%
CC1CCCN(c2nc3ccccc3nc2C(C#N)C(=O)OC2CCCCC2)C1 (configuration not stated)	3.0%	x	x	13.7%[10 µM]	8.2%
O=C(NCCNC[C@@H](O)COc1ccc(O)cc1)N1CCOCC1	2.4%	-6.1%	-1.0%	-2.5%	0.6%
CCCCN1C(=O)CN(C2CCCCC2)C(=O)C1c1ccc(OC(C)C)c(OC)c1 (configuration not stated)	13.0%	u	-23.7%	x	x
CCOC(=O)C1=C(C)Nc2sc(C(=O)c3ccc(C)cc3)c(N)c2C1c1ccc(C(=O)OC)cc1 (configuration not stated)	5.5%	u	u	-4.6%	-10.5%
COc1cc(/C=C2\SC(=S)N(Nc3ncc(C(F)(F)F)cc3Cl)C2=O)ccc1O	8.8%	u	20.6µM*	19.2%	-30.0%
